In paper PMC4336329 (PLoS ONE, 2015):
The whole screen tested about 310,000 compounds, of which about 14,000 (4.5%) showed an effect of 50% or more. The effect is printed as a negative number. The sample as a whole holds a higher share of strong results than the screen did.

What follows are compounds tested against human ether-à-go-go-related gene (hERG) potassium channel (human, UniProt Q12809) (assay: primary screen, population patch clamp on CHO cells stably expressing hERG; higher = less effect of the substance).
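Also: peak tail current of the secondary pulse compared with the same well before compound.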

Chain of human ether-à-go-go-related gene (hERG) potassium channel (Q12809 whole entry, looked up): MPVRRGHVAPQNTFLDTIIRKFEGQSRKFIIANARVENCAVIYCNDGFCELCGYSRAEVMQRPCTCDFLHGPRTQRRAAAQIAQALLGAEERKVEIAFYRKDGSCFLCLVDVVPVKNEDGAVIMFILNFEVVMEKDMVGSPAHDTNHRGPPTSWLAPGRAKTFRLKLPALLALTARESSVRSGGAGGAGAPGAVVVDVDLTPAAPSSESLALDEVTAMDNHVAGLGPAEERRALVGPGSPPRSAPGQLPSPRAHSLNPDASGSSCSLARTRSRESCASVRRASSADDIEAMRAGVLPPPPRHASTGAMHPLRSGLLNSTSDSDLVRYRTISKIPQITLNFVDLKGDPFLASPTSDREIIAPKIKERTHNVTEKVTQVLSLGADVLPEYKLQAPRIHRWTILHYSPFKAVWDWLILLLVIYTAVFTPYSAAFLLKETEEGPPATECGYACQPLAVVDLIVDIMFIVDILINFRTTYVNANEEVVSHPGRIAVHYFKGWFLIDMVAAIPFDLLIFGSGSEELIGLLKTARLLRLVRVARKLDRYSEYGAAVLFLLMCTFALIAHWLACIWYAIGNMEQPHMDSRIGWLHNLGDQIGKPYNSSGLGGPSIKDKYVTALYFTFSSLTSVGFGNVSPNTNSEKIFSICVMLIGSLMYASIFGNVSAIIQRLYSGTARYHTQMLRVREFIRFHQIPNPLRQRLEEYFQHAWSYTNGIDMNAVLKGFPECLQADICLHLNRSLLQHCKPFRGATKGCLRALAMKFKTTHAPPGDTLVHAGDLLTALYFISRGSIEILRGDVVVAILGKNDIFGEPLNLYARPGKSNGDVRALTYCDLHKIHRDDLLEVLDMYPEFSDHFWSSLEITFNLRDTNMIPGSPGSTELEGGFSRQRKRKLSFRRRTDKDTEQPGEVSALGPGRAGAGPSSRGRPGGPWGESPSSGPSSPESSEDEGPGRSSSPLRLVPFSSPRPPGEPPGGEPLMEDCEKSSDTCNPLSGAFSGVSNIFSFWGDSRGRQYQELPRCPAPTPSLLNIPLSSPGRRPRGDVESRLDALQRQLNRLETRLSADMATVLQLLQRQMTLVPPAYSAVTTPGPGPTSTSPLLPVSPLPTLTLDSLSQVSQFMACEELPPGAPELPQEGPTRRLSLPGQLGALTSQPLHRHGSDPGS

Point of comparison: COc1cccc(-c2nn(-c3ccccc3)cc2C(=O)O)c1, “hERG current change (%, negative = inhibition) at 10uM” value 1.11%. Against it:
- COc1ccc(NC(=O)C2CC(=O)OC2(C)C)cc1 (stereo not shown) — higher, 3.44%
- CCOC(=O)CNC(=O)Nc1ccccc1C(=O)OC — higher, 15.1%
- Cc1cc(C)n(S(=O)(=O)c2cccc([N+](=O)[O-])c2)n1 — higher, 3.73%
- COc1ccc(C(=O)C(C)N(C(=O)c2ccc(Cl)cc2Cl)N2C(=O)C3C4C=CC(C4)C3C2=O)cc1 (stereo not shown) — lower, 0.401%
- Cc1cccc(OC(=O)c2sc3ncn(C)c(=O)c3c2C)c1 — higher, 3.54%
- O=C(Cn1nc2n(c1=O)-c1ccccc1SC2)N/N=C/c1ccncc1 — lower, -1.97%
- CC(C)OC(=O)c1c(N)n(CC2CCCO2)c2nc3ccccc3nc12 (stereo not shown) — lower, -29.3%
- Nc1c(C(=O)NC2CCCC2)c2nc3ccccc3nc2n1CC1CCCO1 (stereo not shown) — lower, -4.67%
- Nc1c(C(=O)OC2CCCCC2)c2nc3ccccc3nc2n1CC1CCCO1 (stereo not shown) — lower, -63.7%
- Nc1cc(Cl)ccc1N1CCOCC1 — lower, -1.57%
- C[n+]1ccccc1COc1ccc(C(C)(C)C)cc1.Cc1ccc(S(=O)(=O)[O-])cc1 — higher, 2.84%
- COc1ccc(-c2c(-c3cc(OC)cc(OC)c3)n(C)c3ccc(-c4ccc(S(N)(=O)=O)cc4)cc23)cc1 — higher, 14.8%
- Cc1ccc(-n2c3nc(=O)[nH]c(=O)c-3cc3cc([N+](=O)[O-])ccc32)cc1 — lower, -57.6%
- Cc1ccc(-n2c3nc(=O)[nH]c(=O)c-3cc3cc([N+](=O)[O-])ccc32)cc1C — lower, -26.9%
- Cc1cccc(-n2c3nc(=O)[nH]c(=O)c-3cc3cc([N+](=O)[O-])ccc32)c1 — lower, -35.1%
- COc1ccc(CNC(=O)C(=O)NCC2OCCN2S(=O)(=O)c2ccc(F)cc2)cc1 (stereo not shown) — lower, -3.41%
- COc1ccc(-c2nc(CSCC(=O)NCc3ccc4c(c3)OCO4)c(C)o2)cc1 — lower, -6.05%
- COc1ccccc1NS(=O)(=O)c1ccc(N/N=C(\C)C(C)C)c([N+](=O)[O-])c1 — higher, 9.29%
- CCOC(=O)c1ccccc1NC(=O)c1c(O)[nH]c(=S)[nH]c1=O — higher, 15.6%
- Cc1ccc(-c2nn(-c3ccc(F)cc3)cc2C(=O)NC2CCC(O)CC2)cc1 (stereo not shown) — higher, 14.4%
- CCc1ccc(-c2nn(-c3ccccc3C)cc2C(=O)N2CCN(C3CCS(=O)(=O)C3)CC2)cc1 (stereo not shown) — lower, -1.98%
- Cc1ccc(-c2nn(-c3ccccc3)cc2C(=O)N2CCN(C3CCS(=O)(=O)C3)CC2)cc1 (stereo not shown) — lower, -68.8%
- Cc1ccc(-c2nn(-c3ccc(F)cc3)cc2C(=O)N2CCN(C3CCS(=O)(=O)C3)CC2)cc1 (stereo not shown) — lower, -61.6%
- COc1cccc(-c2nn(-c3ccc(C)cc3)cc2C(=O)NCC2CCCO2)c1 (stereo not shown) — lower, -62.2%
- COc1ccc(-c2nn(-c3ccccc3)cc2C(=O)NCC2CCCO2)cc1 (stereo not shown) — lower, -0.557%
- Cc1cccc(-c2nn(-c3ccccc3)cc2C(=O)N2CCN(C3CCS(=O)(=O)C3)CC2)c1 (stereo not shown) — lower, -36.6%
- COc1cccc(-c2nn(-c3ccc(F)cc3)cc2C(=O)NCC2CCCO2)c1 (stereo not shown) — lower, -49.7%
- O=C(c1cn(-c2ccccc2)nc1-c1ccc(F)cc1)N1CCCCC1 — lower, -10.6%
- COc1cccc(-c2nn(-c3ccc(C)cc3)cc2C(=O)N2CCN(C3CCS(=O)(=O)C3)CC2)c1 (stereo not shown) — lower, -57%
- COc1cccc(-c2nn(-c3ccc(C)cc3)cc2C(=O)N2CCc3cc(OC)c(OC)cc3C2)c1 — lower, -31.7%
- Cc1ccc(OCC(=O)NNC(=O)CSc2ncnc3sc(C)c(C)c23)cc1 — higher, 39.6%
- CC1CC(=O)Nc2ccccc2N1S(=O)(=O)c1cccc(F)c1 (stereo not shown) — higher, 9.89%
- O=C(CC1C(=O)NCCN1Cc1cccc(F)c1)NC1CCC1 (stereo not shown) — lower, -3.12%
- CCC(CC)C(=O)c1c[nH]c(C(=O)O)c1 — higher, 19.6%
- CC1CCN(Cc2cc(=O)oc3cc(O)c(Cl)cc23)CC1 — higher, 9.11%
- Cc1nn(-c2ccccc2)c(C)c1/C=N/NC(=O)c1cc(C(C)(C)C)[nH]n1 — lower, -9.72%
- O=C(Nc1nnc(-c2ccncc2)s1)Nc1ccccc1F — higher, 14.2%
- Cc1cc(C)c(C(=O)/C=C/c2ccc(C(C)C)cc2)c(=O)[nH]1 — higher, 10%
- Cc1ccccc1N(CC(=O)NCCSC1CCCCC1)S(=O)(=O)c1ccccc1 — lower, -16%
- CCOc1ccc(CN(C)CC(=O)c2c(N)n(Cc3ccccc3)c(=O)n(CC)c2=O)cc1OC — lower, -75.5%
- CCn1c(=O)c(C(=O)CN2CCCc3ccccc32)c(N)n(Cc2ccccc2)c1=O — lower, -6.1%
- CCn1c(=O)c(C(=O)CN(C)Cc2ccc(F)cc2)c(N)n(Cc2ccccc2)c1=O — lower, -71%
- CCn1c(=O)c(C(=O)CN(C)Cc2cccc(OC)c2OC)c(N)n(Cc2ccccc2)c1=O — lower, -50.3%
- CCN(CC)CC(=O)c1c(N)n(Cc2ccccc2)c(=O)n(C)c1=O — lower, -2.27%
- COc1ccc(CN(C)CC(=O)c2c(N)n(Cc3ccccc3)c(=O)n(C)c2=O)c(OC)c1 — lower, -66.1%
- CN(C)CC(=O)c1c(N)n(Cc2ccccc2)c(=O)n(C)c1=O — lower, -7.58%
- COc1cccc(NC(=O)CN(C)CC(=O)c2c(N)n(Cc3ccccc3)c(=O)n(C)c2=O)c1 — lower, -8.12%
- CCn1c(=O)c(C(=O)CN2c3ccccc3CC2C)c(N)n(Cc2ccccc2)c1=O (stereo not shown) — higher, 3.42%
- CCn1c(=O)c(C(=O)CN2CCc3ccccc32)c(N)n(Cc2ccccc2)c1=O — higher, 19%
- CCn1c(=O)c(C(=O)CC#N)c(N)n(Cc2ccccc2)c1=O — lower, -4.73%
- COC(=O)Cn1c(=O)c(C(=O)CCl)c(N)n(Cc2ccccc2)c1=O — lower, -0.133%
